# Shiga inhibitor – blocks Shiga toxin action in Vero cells | Vero cells, Shiga toxin protein synthesis inhibition reporter | inhibition, % at 38.7 µM | 9.2% of 290,000 active | AID 2315; in the data active = inhibition mostly above about 28%, no sharp cut-off; inactive = mostly below about 43%; also: 0% is about no effect
# Giardia FBPA inh – blocks Giardia fructose-bisphosphate aldolase activity | A8B2U2 | purified Giardia FBPA | Potency, µM (titrated, usually from 59.6 µM), for inactives: at the highest dose activity, negative = inhibition, hits mostly inhibitors | 0.71% of 290,000 active; also: potency is read from the fitted curve at half-maximal effect; % is scaled to controls: 0 for no effect and ±100 for the full control effect; nearly all actives have a fitted effect of over 55% in size
# Target sequence (A8B2U2 whole entry, looked up): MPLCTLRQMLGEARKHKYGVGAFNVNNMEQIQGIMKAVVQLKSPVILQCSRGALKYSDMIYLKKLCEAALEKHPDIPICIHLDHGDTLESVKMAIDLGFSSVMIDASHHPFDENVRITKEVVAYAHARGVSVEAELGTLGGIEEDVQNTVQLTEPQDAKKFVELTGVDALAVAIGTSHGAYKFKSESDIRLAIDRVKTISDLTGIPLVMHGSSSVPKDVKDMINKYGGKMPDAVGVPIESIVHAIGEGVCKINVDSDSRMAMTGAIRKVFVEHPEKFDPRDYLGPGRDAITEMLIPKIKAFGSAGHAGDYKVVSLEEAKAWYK
#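 Giardia FBPA (40 nM reagent) was preincubated 10 min at RT with compound (up to 57.5 uM final), then substrate plus GAPDH/TPI/NAD/arsenate coupling system with diaphorase/resazurin was added; resorufin fluorescence (525/598 nm) was read after 20 min.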
# Cycloheximide cs – counter-screen for Shiga toxin inhibitors: cycloheximide protein synthesis inhibition; cell reporter, cycloheximide protein synthesis inhibition counterscreen; max response, %; 12% of 300,000 active; in the data active = max response mostly above about 13%, no sharp cut-off; inactive = mostly below about 14%; also: read at 38.3 µM for the half of the compounds with a filed dose; 0% is about no effect
# LmPK inh – inhibitors of Leishmania mexicana pyruvate kinase | AID 1721 | Q27686 | 0.37% of 290,000 active | Potency, µM (highest dose often 57.5 µM), without a hit: top-dose activity change, negative = inhibition, most hits filed as inhibitors | purified LmPK, Kinase-Glo ATP luminescence, 1 h; also: potency is read from the fitted curve at half-maximal effect; % is scaled to controls: 0 for no effect and ±100 for the full control effect
#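 Screened at intermediate enzyme activity to detect both inhibitors and activators: LmPK at 0.1 nM, with a 0.5 nM enzyme column as activation reference. PEP 0.5 mM, ADP 0.1 mM; ATP detected by luminescence after 1 h.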
# NS1 function inh – blocks influenza NS1 protein function. Potency, µM (highest dose often 46.1 µM), for inactives: top-dose activity, positive = more growth. 0.4% of 270,000 active. AID 2326; calls by dose curve; also: potency is read from the fitted curve at half-maximal effect; actives are rising curves; nearly all actives have a fitted effect of over 50% in size
#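 Read-out: OD600 growth recovery of NS1-expressing budding yeast. Cells grown overnight at 30C in -URA glucose medium, washed, resuspended and diluted 1:100 in 2% galactose assay medium, pH 6.0. Same strain lacking NS1 served as positive control.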
# An asterisk follows results filed as active; ? = inconclusive; · = no result given; + = active, no number; [ ] = dose if it differs, or a comment. Most compounds without a hit are left out; they make up all but 14% or so of the library. Unless noted, calls follow the shape of the dose curve; as a rule, active = well fitted curve in the direction sought with a large enough effect; inconclusive = small, poorly fitted or top-dose-only effect, or another doubt; inactive = no such curve, though single readings can be large; an effect the other way counts as inactive or inconclusive.
SMILES,Shiga inhibitor,Giardia FBPA inh,Cycloheximide cs,LmPK inh,NS1 function inh
CCCc1nc(SCc2ccc(OCC)cc2)n[nH]1,69,-12%,5,7%,-1%
Cc1cc(/C=C2\SC(=S)NC2=O)c(C)n1-c1ccc(O)cc1,52*,8%,38*,-25%,?
CC(C)(C)c1cc(C(=O)NCc2cc(F)cc3c2OCOC3)n(Cc2ccccc2)n1,83*,-8%,53*,4%,7%
O=C(O)c1cccc([N+](=O)[O-])c1C(=O)Nc1ccc2ccccc2c1,22,-3%,20*,-1%,7%
CC(C)(C)C(=O)Cn1ncc(N2CCCC2)c(Br)c1=O,138*,-7%,36*,2%,3%
c1ccc(CNc2ccccn2)cc1,-6,-18%,1,-3%,2%
COc1ccc(-c2nn(-c3ccccc3)cc2/C=N/Nc2ccc3ccccc3n2)cc1OC,80*,3%,34*,1%,11%
O=C1c2ccccc2C(=O)c2c1cccc2N1CCCC1,56*,?,43*,-13%,-13%
CCn1nnnc1SCC(=O)Nc1ccc(F)cc1,23,3%,20,-2%,-13%
O=C(CSCc1cccc(F)c1)N1CCN(c2ccccc2)CC1,83*,-2%,41*,1%,-15%
Cc1cc2n(n1)C(c1ccccc1)CC(c1ccc(Br)cc1)=N2 (configuration not stated),29*,2%,37*,0%,5%
CC1CCCCN1C(=O)CSCC(=O)Nc1nc(-c2cccs2)cs1 (configuration not stated),37*,0%,24*,2%,-31%
Cc1cc(OC(=O)N2CCCCC2)cc(C)c1Cl,48,14%,20,1%,-32%
S=c1[nH]nc(CCc2nc3ccccc3[nH]2)n1-c1cccc(Cl)c1,17,-1%,-4,10µM*,0%
CCCN1Cc2cccc(C(=O)Nc3ccc(C)cc3)c2C1=O,12,0%,-2,7%,-2%
COC(=O)c1ccc(NC(=O)c2cccc(NC(=O)c3ccccc3)c2)cc1,52,1%,-1,-6%,7%
Cc1cc(O)c(/C=N/Nc2ccccc2)c(=O)o1,0,-1%,20*,-6%,-6%
COC(=O)c1ccc(NC(=O)Nc2ccc3c(c2)OCO3)cc1,87*,20%,50*,-6%,9%
CC(=O)c1ccsc1B(O)O,·,9%,·,·,·
Cc1c(Cl)cccc1NC(=S)N/N=C/c1ccccc1Cl,24,3%,6,6%,7%
Cc1ccccc1-n1c(O)cc(=O)[nH]c1=S,20,-5%,1,2%,5%
O=C(c1ccc(F)cc1)C1CCN(C(=O)c2c(F)cccc2F)CC1,-1,12%,-1,2%,-10%
CC(C)(C)c1csc(NC(=O)c2ccc3nccnc3c2)n1,80*,-7%,63*,-2%,19%
Cc1cccc(NC(=O)C(=O)NCc2ccccn2)c1,168*,-3%,59*,-4%,-5%
CC1CN=C(Nc2ccc(F)c(Cl)c2)S1 (configuration not stated),77*,3%,15,-1%,-1%
SMILES,Shiga inhibitor,Giardia FBPA inh,Cycloheximide cs,LmPK inh,NS1 function inh
COCCNC(=O)c1sc2nc(-c3ccccc3)cn2c1C,70*,0%,29*,0%,-7%
CC(=O)NCC(=O)OCC(=O)c1ccc(C)cc1,12,0%,-3,0%,2%
COc1ccc(F)cc1S(=O)(=O)n1nc(C)cc1C,8,-4%,-4,-6%,8%
Cc1c(C(=S)Nc2ccccc2)cnn1-c1ccccc1,37,-6%,35*,0%,-34%
C/C(=N\NC(=O)c1ccc(COc2ccccc2)cc1)c1ccncc1,-6,4%,12,-8%,·
COc1cc2c3cc1Oc1cc(ccc1O)C[C@@H]1c4c(cc(OC)c(O)c4Oc4ccc(cc4)C[C@H]3[N+](C)(C)CC2)CC[N+]1(C)C,·,·,·,·,-5%
CC1CCN(c2nc(N(C)c3ccccc3)nc(N)c2[N+](=O)[O-])CC1,27,1%,11*,2%,-3%
Cc1cc(N2CCOCC2)nc2ccc(NC(=O)CCC(=O)N3CCN(c4ccc(F)cc4)CC3)cc12,25,?,4,2%,-15%
Cc1ccc(NC(=O)CCC(=O)NNC(=O)COc2ccccc2)c(C)c1,-13,-5%,-1,-1%,0%
O=C(Cc1ccc(Cl)cc1)Nc1ccccn1,24,-4%,36*,-2%,-3%
CCN(CC)C(=O)CSc1ncccc1-c1nc2ccccc2[nH]1,27,-15%,17*,4%,2%
CCCCn1c(CN2CCN(c3ccc(F)cc3)CC2)nc2c1c(=O)n(C)c(=O)n2C,79,2%,30*,0%,-15%
O=C(CSc1nnc(C2COc3ccccc3O2)o1)NC1CCCCC1 (configuration not stated),39,3%,20*,-2%,-21%
CCOc1cc(/C=N\NC(=O)c2ccc(NC(=O)C(C)(C)C)cc2)ccc1OC(=O)c1cccc(C)c1,-20,-12%,-1,0%,11%
Cc1ccc(NC(=O)Nc2ccc3c(c2)OCO3)cc1F,90*,5%,73*,-4%,-3%
COc1cccc(C(=O)Nc2nnc(SCC(=O)Nc3ccc(NC(C)=O)cc3)s2)c1,31,·,14,-19%,-14%
Cc1cc(C(=O)Nc2ccon2)cs1,18,10%,10,-7%,0%[9.22 µM]
O=C(O)Cn1c(=O)cnc2ccccc21,16,6%,-5,6%,4%
CCCCNc1nc(C)nc2c1nc(-c1ccccc1)n2CCN(C)C,·,7%,·,·,·
COC(=O)Cn1c(O)c(N=NC(=O)CNC(=O)COc2cccc(C)c2)c2ccccc21,12,?,-2,12%,-9%
CCC(CC)C(=O)Nc1cccc(-c2ccc3nncn3n2)c1,-5,-6%,-5,8%,9%
CCc1nnc(NC(=O)C2CCCCC2)s1,13,6%,39*,1%,-12%
COc1ccc(-c2cc3ccccc3[nH]2)cc1,100*,0%,42*,-3%,-2%
COC(=O)c1ccc(Nc2nc(C)nc3c2nnn3Cc2ccccc2)cc1,-10,5%,-2,-1%,10%
O=[N+]([O-])c1ccc2ncccc2c1CCc1c([N+](=O)[O-])ccc2ncccc12,·,·,·,·,-3%
O=C(Cc1ccc(Cl)cc1)NN1C(=O)c2ccccc2C1=O,2,4%,-3,1%,7%
O=C(Nc1cccc2cccnc12)c1ccc(Cl)cc1,45*,-1%,37*,-3%,-16%
COc1ccc(-c2cc(=O)c3ccccc3[nH]2)cc1,7,-23%[89.2 µM],18,-2%,-14%
Oc1ccc(/C=N/Nc2ccc3ccccc3c2)c(O)c1,44*,-17%,31*,-5%,·
C=CCn1c(NC(=O)c2ccc(C)cc2)nc2ccccc21,42,?,16*,-5%,4%
